Screens (PubChem)
Sampled rows, rich in hits. Any-hit rate of the full collection: about 19%.
DT40 TDP1 no CPT = qHTS for Inhibitors of human tyrosyl-DNA phosphodiesterase 1 (TDP1): qHTS in cells in absence of CPT | Potency, µM (top dose mostly 46.2 µM), for the others: top-dose activity change, negative = growth inhibition, usual class: inhibitors | DT40 Tdp1-/- hTDP1 cells, no CPT, ATP luminescence, 48 h | AID 686978, 2013 | 15% of 420,000 active; also: potency is read from the fitted curve at half-maximal effect; % is scaled to controls: 0 for no effect and ±100 for the full control effect; nearly all actives have a fitted effect of over 55% in size
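A cellular qHTS used chicken DT40 cells lacking endogenous Tdp1 but carrying stably transfected human TDP1. Compounds were applied without camptothecin, and cell growth kinetics were judged by ATP-dependent luminescence after ≥48 hr.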
TGFb SMAD3 inh = TGF-b pathway inhibition; HepG2 CAGA-GFP TGF-b/SMAD3 reporter, GFP fluorescence, 18 h; TGF-beta stimulated, 500 pg/mL final; Potency, µM (series often up to 46.1 µM), without a hit: top-dose activity, negative = inhibition, actives largely listed as inhibitors; 1.2% of 410,000 active; also: potency is read from the fitted curve at half-maximal effect; % is scaled to controls: 0 for no effect and ±100 for the full control effect; nearly all actives have a fitted effect of over 65% in size
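Inhibition of TGF-beta-driven CAGA-GFP reporter expression in HEPG2 cells is measured by cellular GFP fluorescence after 18 h stimulation with 500 pg/mL recombinant TGF-beta in 1% FBS medium at 37 degrees C.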
HepG2 viability = HepG2 cytotoxicity, counter-screen for TGF-b inhibitors; HepG2 CAGA-GFP viability, ATP luminescence, 18 h; Potency, µM (series often up to 46.1 µM), without a hit: at the top dose activity change, negative = cytotoxicity, most hits filed as cytotoxic; 0.76% of 410,000 active; AID 588856; also: potency is read from the fitted curve at half-maximal effect
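CellTiter-Glo luminescence gave cytotoxicity after 18 hours at 37 degrees C. The cells were HepG2 CAGA-GFP in 1% FBS DMEM, stimulated with 500 pg/mL TGF-beta after compound addition. %Activity was normalised to no-cell wells (complete cell-killing) and DMSO (no toxicity), and curves were fitted and classified.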
DT40 TDP1 CPT = DT40-hTDP1 cell growth loss with CPT. chicken DT40 Tdp1-/-;hTDP1 cells + 20 nM CPT, ATP luminescence, 48 h. Potency, µM (top dose mostly 46.2 µM), without a hit: top-dose activity change, negative = growth inhibition, hits mostly inhibitors. 12% of 420,000 active; also: potency is read from the fitted curve at half-maximal effect; % is scaled to controls: 0 for no effect and ±100 for the full control effect; nearly all actives have a fitted effect of over 55% in size
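Cell growth measured by CellTiter-Glo luminescence after a minimum 48 h, 37 C compound exposure with 20 nM CPT in Tdp1-knockout DT40 cells stably expressing hTDP1, seeded 400/well; qHTS titration format.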
IL1B secr inh = inflammasome signaling inhibition, IL-1 beta readout; activity change, % at 57.5 µM; THP-1 LPS/ATP IL-1B secretion, AlphaLISA, 16 h; stronger effect = lower value; 4.7% of 360,000 active; in the data active = activity change below about -50%; inconclusive = mostly about -30% to -49%; also: % is scaled to controls: 0 for no effect and ±100 for the full control effect
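THP-1 cells pretreated 1 hr with compounds (up to 57.5 uM final), then stimulated with LPS (250 ng/mL final) plus ATP (1.25 mM final); secreted IL-1B measured by AlphaLISA after 16 hr, decreased signal indicating inhibition.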
TDP1 block = TDP1 (human) enzyme inhibition | Q9NUW8 | recombinant TDP1, AlphaScreen DNA substrate cleavage | Potency, µM (highest dose often 130 µM), for the others: top-dose activity change, negative = inhibition, most hits filed as inhibitors | 0.28% of 350,000 active; also: potency is read from the fitted curve at half-maximal effect; % is scaled to controls: 0 for no effect and ±100 for the full control effect; nearly all actives have a fitted effect of over 40% in size
Target sequence (Q9NUW8 whole entry, looked up): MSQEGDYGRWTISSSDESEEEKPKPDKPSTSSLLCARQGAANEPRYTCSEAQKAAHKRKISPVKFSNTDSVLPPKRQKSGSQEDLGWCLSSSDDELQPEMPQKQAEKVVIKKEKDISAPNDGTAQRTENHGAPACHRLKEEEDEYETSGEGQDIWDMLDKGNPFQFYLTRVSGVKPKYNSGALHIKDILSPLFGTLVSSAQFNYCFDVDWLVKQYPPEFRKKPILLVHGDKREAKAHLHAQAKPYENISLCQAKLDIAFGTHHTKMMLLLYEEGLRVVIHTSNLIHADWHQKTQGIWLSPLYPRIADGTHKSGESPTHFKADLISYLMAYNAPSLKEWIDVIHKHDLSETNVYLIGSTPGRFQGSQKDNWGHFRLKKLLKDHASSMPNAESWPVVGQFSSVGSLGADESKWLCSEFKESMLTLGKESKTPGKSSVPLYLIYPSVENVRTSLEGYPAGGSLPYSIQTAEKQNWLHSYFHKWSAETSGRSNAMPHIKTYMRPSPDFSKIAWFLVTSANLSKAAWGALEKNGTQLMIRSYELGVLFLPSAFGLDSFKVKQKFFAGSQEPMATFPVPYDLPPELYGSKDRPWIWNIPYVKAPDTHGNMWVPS
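Signal: AlphaScreen proximity between streptavidin donor and anti-FITC acceptor beads on intact substrate. Reaction: Tdp1 1 nM, substrate 15 nM final, 5 min RT after 15 min compound preincubation.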
* hit, by the source's call; ? = inconclusive; nt = no result shown; [ ] = another dose, or the depositor's remark. Unless noted, calls follow the shape of the dose curve; as a rule, active = well fitted curve in the direction sought with a large enough effect; inconclusive = small, poorly fitted or top-dose-only effect, or another doubt; inactive = no such curve, though single readings can be large; an effect the other way counts as inactive or inconclusive.

SMILES	DT40 TDP1 no CPT	TGFb SMAD3 inh	HepG2 viability	DT40 TDP1 CPT	IL1B secr inh	TDP1 block
Cc1cccc(/C=N/NC(=O)c2cc3c(s2)-c2ccccc2CC3)c1	14.6µM*	?	3.3%	16.4µM*	0.0	5.6%
Cn1c(CNC(=O)CSc2n[nH]c(-c3ccccc3)n2)nc2ccccc21	-1.2%	-2.3%	2.1%	8.0%	nt	5.4%
COc1ccc2[nH]c(C)cc2c1	4.4%	-9.1%	-19.6%	1.2%	nt	nt
Cc1ccc2occ(CC(=O)Nc3ccc(S(=O)(=O)N4CCC(C)CC4)cc3)c2c1	?	?	-54.5%	?	nt	2.5%
Clc1ccc(SCc2cn3ccsc3n2)cc1	-20.4%	-3.4%	-27.8%	-29.3%	-1.5	3.1%
CC(=O)N1CCc2cc(S(=O)(=O)NC(Cc3ccccc3)C(=O)O)ccc21 (stereo not given)	2.4%	9.2%	15.4%	-10.1%	-5.6	6.8%
Cc1ccccc1OC1(C)CCN(Cc2ccc(-c3ccccn3)cc2)C1 (stereo not given)	?	-30.3%	-51.1%	?	5.4	nt
CCS(=O)(=O)NC(C)C(c1cccs1)N1CCN(C)CC1 (stereo not given)	-5.4%	10.2%	2.4%	-11.9%	-9.0	7.4%
CCCCn1nc(C(=O)Nc2c(C)n(C)n(-c3ccccc3)c2=O)c2ccccc2c1=O	3.4%	-4.7%	0.4%	-16.3%	9.7	1.3%
Cc1ccc(Cl)cc1-n1ncc2c(NCc3ccc(F)cc3)ncnc21	?	?	-42.9%	?	nt	-5.2%
Cc1ccc2c(=O)c(C(=O)c3ccc(F)cc3)cn(CC(=O)NCCc3ccccc3)c2n1	-21.4%	-16.7%	0.2%	-24.6%	nt	2.1%
CC(=O)Nc1ccccc1-c1nc2ccccc2n(CC(=O)Nc2cccc(C)c2C)c1=O	-8.3%	17.6%	-6.2%	-23.0%	nt	11.4%
CCOC(=O)c1cc(-c2ccc(OC)cc2)n(CCC(=O)NC2CCC(C)CC2)c1C (stereo not given)	23.1µM*	-20.4%	-8.9%	16.4µM*	nt	4.7%
COc1ccc(CCNC(=O)C(=O)NCC(c2ccc3c(c2)OCO3)N2CCOCC2)cc1OC (stereo not given)	-24.4%	0.0%	-17.9%	-7.8%	nt	0.0%
Cc1ccccc1CNC(=O)c1cnc2sc(N3CCC(C)CC3)nn2c1=O	-27.5%	5.3%	-1.7%	-23.1%	nt	-2.6%
CCOCC(=O)NC1CCc2cc(OC(=O)COCC)c(OC)c(OC)c2-c2ccc(SC)c(=O)cc21 (stereo not given)	0.146µM*	?	5.1%	0.0231µM*	27.2	nt
COc1ccccc1Nc1nnc(SCC(=O)Nc2nc(-c3ccc(F)cc3)cs2)s1	13µM*	?	-49.1%	14.6µM*	93.1	8.1%
CCCCn1cc(S(=O)(=O)c2ccc(OC)cc2)c(=O)c2cc(F)c(F)cc21	?	8.0%	-22.8%	18.4µM*	nt	1.3%
COc1cccc(CC(NC(C)=O)C(=O)NC2CCN(S(=O)(=O)c3ccc(NC(C)=O)cc3)CC2)c1OC (stereo not given)	-4.9%	28.2%	-3.6%	-1.9%	-1.2	8.8%
COc1ccc(OC)c2c1cc(C(=O)N[C@H](C(=O)N1CCC[C@H]1C(=O)O)C(C)C)n2C	-12.1%	2.0%	6.7%	-15.9%	14.1	nt
Cc1cc(-c2ccc(N=Nc3cc(S(=O)(=O)O)c4ccccc4c3N)c(C)c2)ccc1N=Nc1cc(S(=O)(=O)O)c2ccccc2c1N	nt	nt	nt	nt	nt	13.2%
Cc1ccc(C(=O)/C=C/c2c[nH]c3ccccc23)cc1	-18.0%	?	-63.0%	-8.6%	-13.9	3.4%
COc1ccc(/C=C2\CN(Cc3ccccc3)C/C(=C\c3ccc(OC)cc3)C2=O)cc1	16.4µM*	11.2µM*	-2.2%	10.3µM*	-28.6	7.0%
O=C1Nc2cc(C(=O)N3CCN(Cc4ccccc4)CC3)ccc2SC1N1CCOCC1 (stereo not given)	?	-22.5%	-1.5%	23.1µM*	-18.0	3.8%
COc1ccc(NC(=O)Nc2ccccc2F)cc1	7.94µM*	0.9%	-61.9%	8.2µM*	-26.1	-3.5%
SMILES	DT40 TDP1 no CPT	TGFb SMAD3 inh	HepG2 viability	DT40 TDP1 CPT	IL1B secr inh	TDP1 block
CCn1c(=NC(=O)c2ccc(N3C(=O)CCC3=O)cc2)sc2c(OC)ccc(OC)c21	?	-1.1%	-37.2%	23.1µM*	-7.6	-6.9%
O=C(NCCC1CCCCN1S(=O)(=O)c1ccccc1)C(=O)NCc1ccc(F)cc1 (stereo not given)	18.4µM*	-6.7%	-11.4%	?	-24.6	-1.2%[0.505 µM]
O=C(Nc1ccc2c(c1)OCO2)C1Cc2c(-c3ccc(Cl)cc3)ccnc2O1 (stereo not given)	?	?	-39.4%	?	-53.1*	nt
COc1cccc(N/C(SCc2ccccc2C)=C(/C#N)C(=O)NCc2cccs2)c1	?	-8.3%	5.3%	?	-4.5	0.0%
COc1ccccc1NC(=O)C(Cc1ccccc1)NS(=O)(=O)c1ccc2c(c1)c(=O)n(C)c(=O)n2C (stereo not given)	?	?	-31.0%	23.1µM*	nt	2.3%
Cc1ccc(S(=O)(=O)n2c(CN3CCCC(C)C3)nc3ccccc32)cc1 (stereo not given)	-23.4%	?	11.2%	1.6%	-51.0*	-6.6%
O=C(O)c1c(Sc2ccccc2)c2cc(Cl)ccc2n1Cc1ccc(Cl)cc1	nt	nt	nt	nt	nt	0.3%
CCn1c(=NC(=O)c2cccc(N3C(=O)CCC3=O)c2)sc2c(C)ccc(OC)c21	-75.7%	-17.8%	-22.3%	18.4µM*	-27.3	0.0%
CCOC(=O)c1cnc2ccc(C)cc2c1Nc1ccc(N(CC)CC)cc1	6.51µM*	?	-28.7%	11.6µM*	nt	nt
COc1cc(/C=N/NC(=O)C(=O)/C=C2\NC3(CCCC3)Cc3ccccc32)ccc1O	?	-10.4%	-1.6%	?	-11.9	10.8%
Cc1cccc(Nc2nc(N)c([N+](=O)[O-])c(N3CC(C)CC(C)C3)n2)c1 (stereo not given)	18.4µM*	?	11.2µM*	?	-101.4*	7.8%
CCN1CCN(C(c2cccnc2)c2c(NC(=O)c3ccco3)sc(C)c2C)CC1 (stereo not given)	23.1µM*	-4.1%	-5.0%	16.4µM*	?	2.2%
CC(C)c1ccc(N2C(=O)CSC23C(=O)N(C)c2ccccc23)cc1 (stereo not given)	nt	39.0%	-7.1%	nt	nt	5.6%
Cc1cc(C)cc(NC(=O)CSc2nc3ccncc3[nH]2)c1	16.4µM*	-16.9%	-24.5%	6.51µM*	26.8	-2.0%
CCOC(=O)c1cnc(-n2nc(C)cc2C)nc1NCc1ccccc1	5.17µM*	?	-37.6%	3.26µM*	-111.4*	2.3%
